According to PubChem BioAssay AID372 (MTDP, 2006):
Among all 100,000 compounds or so, about 770 (0.77%) were called active. For the sample, actives were picked, then their nearest neighbours and some compounds at random. Values without a mark were called inactive. Rule as the data show it: active = inhibition above about 50%; inactive = the rest.

biological target: Gag-Pol polyprotein (Human immunodeficiency virus type 1 group M subtype B (isolate HXB2)) (UniProt P04585); experiment: RNase H inhibition, HIV 1 Gag Pol polyprotein, FRET biochemical assay, screening (AID 372); conditions: HIV-1 RT RNase H, FRET RNA/DNA substrate fluorescence; at 10 µM; active compounds read high

Structure (SMILES)	inhibition
O=C(COc1ccc2ccccc2c1)N1CCN(Cc2ccc(F)cc2)CC1	0%
O=C1NC(=S)NC(=O)C1=Cc1ccccc1OS(=O)(=O)c1ccc2ccccc2c1	21%
Cc1c(-c2ccc(C=C3C(=O)NC(=O)NC3=O)o2)ccc([N+](=O)[O-])c1C	18%
COc1ccc(Br)cc1CN1CCN(C(=O)COc2ccc(Cl)cc2)CC1	52% (active)
COc1ccc(C=C(C#N)C#N)cc1C	44%
Cc1ccc(-c2ccc(C=C3C(=O)NC(=S)NC3=O)o2)c(Br)c1	36%
C=CCN1C(=O)/C(=C\c2ccc(C)o2)C(=O)NC1=S	13%
O=C(COc1ccc2ccccc2c1)N1CCN(Cc2ccc([N+](=O)[O-])cc2)CC1	13%
CCOC(=O)C1=C(N)OC(C)=C(C(C)=O)C12C(=O)Nc1ccccc12 (stereo unspecified)	10%
Cc1cc(C)cc(N2C(=O)NC(=O)/C(=C\c3cccn3-c3ccccc3)C2=O)c1	28%
N/C(=N\[N+](=O)[O-])N/N=C\c1ccc(-c2ccc([N+](=O)[O-])cc2)o1	28%
O=C(COc1ccc([N+](=O)[O-])cc1)Nc1ccc(Br)cc1C(=O)c1ccccc1	49%
Cc1cc(-c2ccc(C=C3C(=O)NC(=S)NC3=O)o2)cc([N+](=O)[O-])c1C	35%
O=C1NC(=S)N(c2cccc(Br)c2)C(=O)/C1=C/c1ccco1	98% (active)
CCc1ccc(CN2CCN(C(=O)COc3ccc4ccccc4c3)CC2)cc1	19%
O=[N+]([O-])c1ccccc1CNCCc1ccc(F)cc1	1%
N/C(=N\[N+](=O)[O-])N/N=C/c1ccc(-c2ccc(Cl)cc2)o1	6%
C/C(=C\c1ccc(Cl)cc1Cl)[N+](=O)[O-]	51% (active)
O=C1NC(=S)NC(=O)C1=Cc1ccc(OCc2ccc(Br)cc2)cc1	59% (active)
CCOc1ccc(N2C(=O)CC(=O)NC2=S)cc1	11%
O=C1NC(=S)N(c2ccccc2)C(=O)/C1=C/c1ccco1	36%
